Most compounds without a hit are left out; they make up all but 0.39% or so of the library.
GLS inh: inhibitors of human glutaminase (GLS) | GLS enzymatic activity, qHTS titration | Potency, µM (doses to about 45.5 µM), for inactives: at the top dose activity change, negative = inhibition, hits mostly inhibitors | actives 0.21% (n = 410,000) | AID 624170; note: % is set by controls: 0 for no effect and ±100 for the full control effect
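Read-out is an Amplex red fluorescence increase coupled through glutamate oxidase and HRP, measured before and after 30 min room-temperature incubation. hKGA is in 45 mM KH2PO4 (pH 8.2) with 0.02% Tween-20; glutamine added as 1mM solution.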
p53 reactivation: restores transcriptional activity of mutant p53; H1299 p53-A138V BP100-luciferase reporter, luminescence, 24 h; Potency, µM (doses to about 92.2 µM), for the others: at the top dose activity change, positive = activation, usual class: activators; actives 0.063% (n = 320,000); note: % of control where 0% means no effect; nearly all actives have a fitted effect of over 45% in size
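H1299 (p53-null), stable ts p53-A138V + BP100-Luc; 1000 cells/well, Opti-MEM/10% FBS; cpd 4 pt, 1:5; 24 h, 37 deg C, 5% CO2; detection reagent 10 min RT; luminescence.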
USP2a block: USP2a (human) protease inhibition | Potency, µM (titrated, usually from 38.3 µM), without a hit: at the highest dose activity change, negative = inhibition, hits mostly inhibitors | USP2 core, Ub-CHOP2 coupled fluorogenic reporter, 485/531 | O75604 | AID 463254 | actives 0.01% (n = 330,000);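 note: plate controls were DMSO wells for no effect and full inhibition by NEM control for full effect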
Target sequence (O75604 whole entry, looked up): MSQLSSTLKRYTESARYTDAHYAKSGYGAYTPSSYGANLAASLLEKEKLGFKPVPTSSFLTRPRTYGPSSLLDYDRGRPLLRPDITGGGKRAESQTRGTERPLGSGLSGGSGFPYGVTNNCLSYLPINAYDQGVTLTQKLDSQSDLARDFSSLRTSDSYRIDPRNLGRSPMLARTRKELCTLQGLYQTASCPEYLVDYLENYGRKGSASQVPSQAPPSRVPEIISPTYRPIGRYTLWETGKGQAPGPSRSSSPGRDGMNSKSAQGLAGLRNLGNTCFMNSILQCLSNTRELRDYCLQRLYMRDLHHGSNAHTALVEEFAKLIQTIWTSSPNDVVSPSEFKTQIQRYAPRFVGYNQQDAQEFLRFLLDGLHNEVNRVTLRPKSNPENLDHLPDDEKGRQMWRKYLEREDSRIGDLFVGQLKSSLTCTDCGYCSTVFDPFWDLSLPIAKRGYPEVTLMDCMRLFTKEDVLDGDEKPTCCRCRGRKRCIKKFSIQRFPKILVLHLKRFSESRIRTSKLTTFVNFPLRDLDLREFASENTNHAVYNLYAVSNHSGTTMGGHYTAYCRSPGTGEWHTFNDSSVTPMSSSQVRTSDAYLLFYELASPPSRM
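Cell-free coupled assay: 10nM USP2 core preincubated 30min RT with compound in Tris-HCl pH 8.0/CaCl2/CHAPS buffer, then 25nM Ub-CHOP2 and 25nM reporter substrate; fluorescence (Ex 485/Em 531) read after 60min RT, normalized to NEM inhibition, concentration-response curves fitted.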
Tb PFK inh-1: inhibitors of T. brucei phosphofructokinase | T. brucei PFK, ADP-Glo luminescence | Potency, µM (titrated, usually from 57.5 µM), for inactives: at the highest dose activity, negative = inhibition, usual class: inhibitors | actives 0.17% (n = 330,000) | AID 485367;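 note: 0% = uninhibited 1x PFK enzyme wells and -100% = no-enzyme wells; nearly all actives have a fitted effect of over 60% in size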
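Activity is normalized to no-enzyme wells (full inhibition) and 1.25 nM enzyme wells (no inhibition). Reaction: 0.5 mM F6P, 0.1 mM ATP, 45 min RT, ADP-Glo luminescence; concentration-response curves fitted and classed by quality.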
Tb PFK KinaseGlo: inhibits T. brucei PFK measured by ATP depletion; shares compounds with Tb PFK inh-1; Tb PFK enzyme, ATP depletion, Kinase-Glo Plus luminescence; Potency, µM (top dose mostly 57.5 µM), for inactives: top-dose inhibition; actives 47% (n = 1,100); calls by dose curve; note: nearly all actives have a fitted effect of over 60% in size
Tb PFK inh-2: validation of T. brucei phosphofructokinase inhibitors. shares compounds with Tb PFK inh-1. purified T. brucei PFK, ADP-Glo luminescence, 45 min. Potency, µM (series often up to 57.5 µM), inactives show top-dose activity change, negative = inhibition, hits mostly inhibitors. actives 41% (n = 1,100). AID 504637;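 note: plate controls were full PFK enzyme control for no effect and no enzyme control for full effect; nearly all actives have a fitted effect of over 60% in size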
Starred values were filed as active, the others as inactive; ? = inconclusive; · = no result given; [ ] = dose if it differs, or a comment. Unless noted, calls come from the whole dose curve; as a rule, active = well fitted curve in the direction sought with a large enough effect; inconclusive = small, poorly fitted or top-dose-only effect, or another doubt; inactive = no such curve, though single readings can be large; an effect the other way counts as inactive or inconclusive. Potency is the fitted concentration of half-maximal effect.

SMILES	GLS inh	p53 reactivation	USP2a block	Tb PFK inh-1	Tb PFK KinaseGlo	Tb PFK inh-2
O=C(N/N=C\c1ccc[nH]1)C1COc2ccccc2O1 (stereo not given)	11%	-1%	0%	24µM*	9.5µM*	19µM*
COc1ccc(C)cc1NC(=O)c1ccc2c(SCC(=O)O)c3c(nc2c1)CCCC3	8%	-2%	0%	?	-30%	?
CC(=O)Nc1ccccc1C(=O)OCC(=O)Nc1ncccn1	-16%	3%	3%	5%	·	·
F/C(COc1ccc2c(c1)[nH]c1ccccc12)=C1/CN2CCC1CC2	-3%	·	·	·	·	·
C#CCNc1ccc([N+](=O)[O-])cc1	9%	-4%	2%	24µM*	21µM*	27µM*
Nc1ccccc1C(=O)OCC(=O)N1CCc2ccccc21	7%	?	7%	5%	·	·
CC(=O)N(C1=C(Cl)C(=O)c2ccccc2C1=O)C1CCCCC1	6.3µM*	-16%	0%	0.67µM*	0.38µM*	0.38µM*
COc1ccc2[nH]c(C)c(CCN3CCC(=O)C(C)C3C)c2c1 (stereo not given)	19%	3%	-1%	0%	·	·
COc1ccc(OC)c(NC(=O)COC(=O)c2cc3c(s2)CCC3)c1	?	14%	-6%	?	?	?
CCn1c(N)c(C(=O)NC)sc1=S	14%	6%	-1%	?	9.5µM*	19µM*
COc1cccc(OC)c1-c1nn2c(-c3cc(-c4ccccc4)n[nH]3)nnc2s1	-13%	-4%	?	?	-22%	?
CC(=O)Nc1cc([As](=O)(O)O)ccc1O	28%	0%	5%	?	?	?
COc1cc(/C=C/c2nc3ccccc3c(=O)n2-c2ccccc2O)ccc1O	?	20%	1%	-3%	·	·
COC(=O)c1ccc(C(=O)OC)c(NC(=O)Oc2ccccc2)c1	4%	?	2%	-6%	·	·
Cc1ccc(N2C(=O)NC(=O)/C(=C\c3cccn3C(C)(C)C)C2=O)cc1	-4%	-2%	2%	11%	·	·
Cc1cc(C)cc(N2C(=O)NC(=O)/C(=C\C=C\c3ccco3)C2=O)c1	14%	-25%	3%	?	11µM*	21µM*
CCC1(CC)C(=O)NC(=O)NC1=O	-11%	·	·	·	·	·
CC(=O)n1cc(C(C[N+](=O)[O-])SCCN)c2ccccc21 (stereo not given)	1%	-11%	-1%	?	-20%	?
O=c1[nH]sc2cc(F)ccc12	7.9µM*	-10%	0%	?	19µM*	27µM*
Cc1ccc2scc(N3CCN(C)CC3)c(=O)c2c1	14%	·	·	·	·	·
O=C(N/N=C/c1ccco1)C1COc2ccccc2O1 (stereo not given)	4%	21%	7%	?	?	?
Cc1ccc(OP2(=O)Nc3cc(C)c(C)cc3S2)cc1 (stereo not given)	26%	·	·	·	·	·
O=C(COc1ccc(Br)cc1)N1CCN(Cc2ccc3c(c2)OCO3)CC1	15%	-2%	-3%	1%	·	·
N=c1ccn(Cc2ccc(Cl)cc2)cc1	6%	-8%	-2%	11µM*	?	?
CN(C)CCn1nnnc1SCC1=C(C(=O)O)N2C(=O)[C@@H](NC(=O)Cc3csc(N)n3)[C@H]2SC1	-1%	1%	6%	12µM*	6%	-7%
SMILES	GLS inh	p53 reactivation	USP2a block	Tb PFK inh-1	Tb PFK KinaseGlo	Tb PFK inh-2
N=c1ccn(Cc2cccc(Cl)c2)cc1	12%	-2%	0%	7.6µM*	?	19µM*
C=CCSc1nc2sc3c(c2c(=O)n1CC)CCc1ccccc1-3	-21%	?	-6%	13µM*	6.7µM*	11µM*
Cc1cc(NS(=O)(=O)c2ccc(NC(=S)NCc3ccccc3)cc2)no1	-1%	0%	-1%	19µM*	24µM*	?
O=Cc1ccco1	-2%	·	·	·	·	·
Cc1c(NS(=O)(=O)c2ccccc2)ccc([N+](=O)[O-])c1Cl	11%	·	·	·	·	·
CCCC12CN3CC(C)(CN(C1)C3c1ccccn1)C2=O (stereo not given)	10%	·	·	·	·	·
Cc1ccc(C(=O)Nc2cccc3[nH]c(C(F)(F)F)nc23)cc1	-1%	7%	0%	?	?	?
COc1ccc(-c2ccc3n2Cc2cnnn2-c2ccccc2-3)cc1	1%	·	·	·	·	·
Cc1cc(C)c(NC(=S)NCC2CCN(C(C)c3ccccc3)C2)c(C)c1 (stereo not given)	-2%	24%	3%	?	7.6µM*	15µM*
O=C(/C=C/c1ccc(O)c(O)c1)OC(Cc1ccc(O)c(O)c1)C(=O)O (stereo not given)	?	·	3%	2.7µM*	3.4µM*	?
CC(=C\C(=O)O)/C(=C\c1cccc2ccccc12)C(=O)O	0%	4%	0%	?	-1%	-1%
O=c1[nH]c2ccccc2n1C1CCN(C(CCc2ccccc2)c2nnnn2C2CCCC2)CC1 (stereo not given)	-11%	·	·	·	·	·
CCC(c1nnnn1C1CCCCC1)N1CCC2(CC1)C(=O)NCN2c1ccccc1 (stereo not given)	30%	·	·	·	·	·
COc1cc2ccc(=O)oc2c2ccoc12	11%	-7%	4%	-6%	·	·
CC(C)NCC(O)c1ccc([N+](=O)[O-])cc1 (stereo not given)	1%	·	·	·	·	·
Cc1ccc(Cc2cnc(NC(=O)CN3CCOCC3)s2)cc1Cl	22%	-14%	1%	?	24µM*	30µM*
CC1=C(C(=O)O)N2C(=O)C(NC(=O)CCCC(=O)O)C2SC1 (stereo not given)	16%	-5%	1%	-1%	·	·
CCN(CC)C(=O)c1ccc(NC(=S)NC(=O)CCc2ccccc2)cc1	3%	?	5%	-5%	·	·
O=C1OC(/C(=C\Nc2ccc(F)cc2F)[N+](=O)[O-])c2ccccc21 (stereo not given)	0%	-11%	1%	?	3%	-1%
O=C(COc1ccc(S(=O)(=O)N2CCOCC2)cc1)N1CCN(Cc2ccc3c(c2)OCO3)CC1	-6%	18%	?	0%	·	·
Oc1cc2c(cc1O)[C@@H](c1ccccc1)CNCC2	-1%	12%	1%	12µM*	1.9µM*	4.8µM*

Screening results as filed in PubChem BioAssay.
